# Reference: the supplement of paper PMC8728848
# About 410 targets per protein were measured; listed, in parts, are those with the strongest signals and a random draw of the rest.
# Experiments:
# Assay in all cases: glycan array binding signal (z-score within array); higher = stronger binding
# Conditions in all cases: glycan notation: IUPAC condensed, linker removed
# [1] = target: Fuc(a1-2)Gal(b1-3)GalNAc(a1-3)[Fuc(a1-2)]Gal(b1-4)GlcNAc
# Summary of the method: (§1)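 Columns mapping to the same glycan were averaged after glycan names were converted to IUPAC-condensed notation. The data come from 3228 arrays in the Consortium for Functional Glycomics database, limited to those with an available protein sequence. Binding is reported as a within-array Z-score averaged across arrays of one protein sequence and across linkers.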
# Fuc(a1-2)Gal(b1-3)GlcNAc = target: Fuc(a1-2)Gal(b1-3)GlcNAc
# Summary of the method: as §1
# [2] = target: Fuc(a1-2)Gal(b1-3)GlcNAc(b1-2)Man(a1-3)[Fuc(a1-2)Gal(b1-3)GlcNAc(b1-2)Man(a1-6)]Man(b1-4)GlcNAc(b1-4)GlcNAc
# Summary of the method: as §1
# [3] = target: Fuc(a1-2)Gal(b1-3)GlcNAc(b1-3)[Gal(b1-4)GlcNAc(b1-6)]Gal(b1-4)Glc
# Summary of the method: as §1
# [4] = target: Fuc(a1-2)Gal(b1-3)GlcNAc6S
# Summary of the method: as §1
# [5] = target: Fuc(a1-2)Gal(b1-4)GlcNAc(b1-2)Man(a1-3)[Fuc(a1-2)Gal(b1-4)GlcNAc(b1-2)Man(a1-6)]Man(b1-4)GlcNAc(b1-4)GlcNAc
# Summary of the method: as §1
# [6] = target: Fuc(a1-2)[Gal(a1-3)]Gal(b1-3)GlcNAc(b1-3)GalNAc
# Summary of the method: as §1
# [7] = target: Fuc(a1-2)[Gal(a1-3)]Gal(b1-4)GlcNAc(b1-2)Man(a1-3)[Fuc(a1-2)[Gal(a1-3)]Gal(b1-4)GlcNAc(b1-2)Man(a1-6)]Man(b1-4)GlcNAc(b1-4)GlcNAc
# Summary of the method: as §1
# [8] = target: Fuc(a1-2)[GalNAc(a1-3)]Gal(b1-4)GlcNAc(b1-6)GalNAc
# Summary of the method: as §1
# [9] = target: Fuc(a1-3)[Gal(b1-4)]GlcNAc
# Summary of the method: as §1
# [10] = target: Gal(a1-3)Gal(b1-4)GlcNAc(b1-2)Man
# Summary of the method: as §1
# [11] = target: Gal(a1-4)Gal(b1-3)GlcNAc(b1-2)Man(a1-3)[Gal(a1-4)Gal(b1-3)GlcNAc(b1-2)Man(a1-6)]Man(b1-4)GlcNAc(b1-4)GlcNAc
# Summary of the method: as §1
# Gal(a1-4)GlcNAc = target: Gal(a1-4)GlcNAc
# Summary of the method: as §1
# Gal(b1-3)Gal(b1-4)GlcNAc = target: Gal(b1-3)Gal(b1-4)GlcNAc
# Summary of the method: as §1
# [12] = target: Gal(b1-3)GlcNAc(b1-3)Gal(b1-4)GlcNAc(b1-2)[Gal(b1-3)GlcNAc(b1-3)Gal(b1-4)GlcNAc(b1-6)]Man(a1-6)[Gal(b1-3)GlcNAc(b1-3)Gal(b1-4)GlcNAc(b1-2)Man(a1-3)]Man(b1-4)GlcNAc(b1-4)[Fuc(a1-6)]GlcNAc
# Summary of the method: as §1
# [13] = target: Gal(b1-3)[Fuc(a1-4)]GlcNAc(b1-2)Man(a1-3)[Gal(b1-3)[Fuc(a1-4)]GlcNAc(b1-2)Man(a1-6)]Man(b1-4)GlcNAc(b1-4)[Fuc(a1-6)]GlcNAc
# Summary of the method: as §1
# Gal(b1-4)Glc = target: Gal(b1-4)Glc
# Summary of the method: as §1
# [14] = target: Gal(b1-4)GlcNAc(b1-3)Gal(b1-3)GalNAc
# Summary of the method: as §1
# [15] = target: Gal(b1-4)GlcNAc(b1-3)Gal(b1-3)GlcNAc
# Summary of the method: as §1
# [16] = target: Gal(b1-4)GlcNAc(b1-3)Gal(b1-4)GlcNAc(b1-3)Gal(b1-4)GlcNAc(b1-2)Man(a1-3)[Gal(b1-4)GlcNAc(b1-3)Gal(b1-4)GlcNAc(b1-3)Gal(b1-4)GlcNAc(b1-2)Man(a1-6)]Man(b1-4)GlcNAc(b1-4)[Fuc(a1-6)]GlcNAc
# Summary of the method: as §1
# [17] = target: Gal(b1-4)GlcNAc(b1-3)Gal(b1-4)GlcNAc(b1-3)Gal(b1-4)GlcNAc(b1-2)[Gal(b1-4)GlcNAc(b1-3)Gal(b1-4)GlcNAc(b1-3)Gal(b1-4)GlcNAc(b1-6)]Man(a1-6)[Gal(b1-4)GlcNAc(b1-3)Gal(b1-4)GlcNAc(b1-3)Gal(b1-4)GlcNAc(b1-2)Man(a1-3)]Man(b1-4)GlcNAc(b1-4)[Fuc(a1-6)]GlcNAc
# Summary of the method: as §1
# [18] = target: Gal(b1-4)GlcNAc(b1-3)Gal(b1-4)GlcNAc(b1-3)Gal(b1-4)GlcNAc(b1-3)Gal(b1-4)GlcNAc(b1-3)Gal(b1-4)GlcNAc(b1-2)[Gal(b1-4)GlcNAc(b1-3)Gal(b1-4)GlcNAc(b1-3)Gal(b1-4)GlcNAc(b1-3)Gal(b1-4)GlcNAc(b1-3)Gal(b1-4)GlcNAc(b1-6)]Man(a1-6)[Gal(b1-4)GlcNAc(b1-3)Gal(b1-4)GlcNAc(b1-3)Gal(b1-4)GlcNAc(b1-3)Gal(b1-4)GlcNAc(b1-3)Gal(b1-4)GlcNAc(b1-2)Man(a1-3)]Man(b1-4)GlcNAc(b1-4)[Fuc(a1-6)]GlcNAc
# Summary of the method: as §1
# Gal4S(b1-4)GlcNAc = target: Gal4S(b1-4)GlcNAc
# Summary of the method: as §1
# Gal6P(b1-4)GlcNAc = target: Gal6P(b1-4)GlcNAc
# Summary of the method: as §1
# Gal6S(b1-3)GlcNAc6S = target: Gal6S(b1-3)GlcNAc6S
# Summary of the method: as §1
# GalNAc(b1-6)GalNAc = target: GalNAc(b1-6)GalNAc
# Summary of the method: as §1
# GalNAc6S(b1-4)GlcNAc = target: GalNAc6S(b1-4)GlcNAc
# Summary of the method: as §1
binder,measurement,setting,value
Nc3LysM-2 (protein) AHVLQARQSVSCDFATAANTGDTCASFAAAWGITEAAFAKLNPGVSCPGNLIAGSEYCVIGTVSTGAPTTTKAATTSTTPPTTTTTTKATTLSTSTTSVSPTGPSPQMPSITSTCNKFYQVQSGDGCWSIEQAQGVSASDFMAWNKAVDAQCDNLWLGYYVCVGVKGGSSPPPTTTTKPASSSAPTPQMPNTVSNCKKFHKVVSGDGCWAIEQAAGISASDFAKWNPYVDAACDNLWLGYYVCIGV,glycan array binding signal (z-score),[1],-0.746
same,glycan array binding signal (z-score),Fuc(a1-2)Gal(b1-3)GlcNAc,0.966
same,glycan array binding signal (z-score),[2],-0.335
same,glycan array binding signal (z-score),[3],0.735
same,glycan array binding signal (z-score),[4],-1.29
same,glycan array binding signal (z-score),[5],2.21
same,glycan array binding signal (z-score),[6],-0.745
same,glycan array binding signal (z-score),[7],2.78
same,glycan array binding signal (z-score),[8],-1.2
same,glycan array binding signal (z-score),[9],-0.073
same,glycan array binding signal (z-score),[10],-0.456
same,glycan array binding signal (z-score),[11],-0.185
same,glycan array binding signal (z-score),Gal(a1-4)GlcNAc,0.991
same,glycan array binding signal (z-score),Gal(b1-3)Gal(b1-4)GlcNAc,-0.043
same,glycan array binding signal (z-score),[12],2.73
same,glycan array binding signal (z-score),[13],0.856
same,glycan array binding signal (z-score),Gal(b1-4)Glc,-0.252
same,glycan array binding signal (z-score),[14],-1.18
same,glycan array binding signal (z-score),[15],0.13
same,glycan array binding signal (z-score),[16],2.69
same,glycan array binding signal (z-score),[17],5.8
same,glycan array binding signal (z-score),[18],2.29
same,glycan array binding signal (z-score),Gal4S(b1-4)GlcNAc,-1.15
same,glycan array binding signal (z-score),Gal6P(b1-4)GlcNAc,-0.044
same,glycan array binding signal (z-score),Gal6S(b1-3)GlcNAc6S,-1.34
same,glycan array binding signal (z-score),GalNAc(b1-6)GalNAc,0.877
same,glycan array binding signal (z-score),GalNAc6S(b1-4)GlcNAc,0.893
